Molecules are shown by their SMILES. Activity calls are given as the source filed them.

Test [1] is described as follows: binders of probe aFSTL3 on microarray, primary screen, stem cell growth factor project, biochemical, small-molecule microarray, fluorescence 635/667 (AID 1064).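 Note: measures binding of the biotinylated anti-FSTL3 antibody to printed compounds.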 The settings on record: higher = more signal.
Test [2] in a line: binders from COS7 lysate, DM2A8 probe, primary screen, torsin A project, cell lysate, small-molecule microarray, fluorescence 635/667 (AID 1065). The settings on record: higher = more signal, COS7 lysate expressing mutant human TOR1A.
A short description of test [3]: binders of probe aFGF2 on microarray, primary screen, stem cell growth factor project, biochemical, small-molecule microarray, fluorescence 635/667 (AID 1067).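 Note: measures binding of biotinylated aFGF2 protein to printed compounds on slides; z-score merges feature fluorescence and signal-to-noise across triplicate slides.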 The settings on record: higher = more signal.
A short description of test [4]: binders of probe aFGF10 on microarray, primary screen, stem cell growth factor project, biochemical, small-molecule microarray, fluorescence 635/667 (AID 1071).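 Note: score merges 667 nm spot intensity and signal to noise from triplicate slides.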 The note with it: higher = more signal.
Test [5] deals with Neurogenic locus notch homolog protein 2 (Homo sapiens) (UniProt Q04721). Briefly: Notch2 binders on small-molecule microarrays, primary screen, biochemical, small-molecule microarray, 635 nm fluorescence, stem cell growth factors (AID 1073). The note with it: Notch2 binding, higher = more signal.
Neurogenic locus notch homolog protein 2 (Homo sapiens), sequence (Q04721 whole entry, looked up, canonical isoform): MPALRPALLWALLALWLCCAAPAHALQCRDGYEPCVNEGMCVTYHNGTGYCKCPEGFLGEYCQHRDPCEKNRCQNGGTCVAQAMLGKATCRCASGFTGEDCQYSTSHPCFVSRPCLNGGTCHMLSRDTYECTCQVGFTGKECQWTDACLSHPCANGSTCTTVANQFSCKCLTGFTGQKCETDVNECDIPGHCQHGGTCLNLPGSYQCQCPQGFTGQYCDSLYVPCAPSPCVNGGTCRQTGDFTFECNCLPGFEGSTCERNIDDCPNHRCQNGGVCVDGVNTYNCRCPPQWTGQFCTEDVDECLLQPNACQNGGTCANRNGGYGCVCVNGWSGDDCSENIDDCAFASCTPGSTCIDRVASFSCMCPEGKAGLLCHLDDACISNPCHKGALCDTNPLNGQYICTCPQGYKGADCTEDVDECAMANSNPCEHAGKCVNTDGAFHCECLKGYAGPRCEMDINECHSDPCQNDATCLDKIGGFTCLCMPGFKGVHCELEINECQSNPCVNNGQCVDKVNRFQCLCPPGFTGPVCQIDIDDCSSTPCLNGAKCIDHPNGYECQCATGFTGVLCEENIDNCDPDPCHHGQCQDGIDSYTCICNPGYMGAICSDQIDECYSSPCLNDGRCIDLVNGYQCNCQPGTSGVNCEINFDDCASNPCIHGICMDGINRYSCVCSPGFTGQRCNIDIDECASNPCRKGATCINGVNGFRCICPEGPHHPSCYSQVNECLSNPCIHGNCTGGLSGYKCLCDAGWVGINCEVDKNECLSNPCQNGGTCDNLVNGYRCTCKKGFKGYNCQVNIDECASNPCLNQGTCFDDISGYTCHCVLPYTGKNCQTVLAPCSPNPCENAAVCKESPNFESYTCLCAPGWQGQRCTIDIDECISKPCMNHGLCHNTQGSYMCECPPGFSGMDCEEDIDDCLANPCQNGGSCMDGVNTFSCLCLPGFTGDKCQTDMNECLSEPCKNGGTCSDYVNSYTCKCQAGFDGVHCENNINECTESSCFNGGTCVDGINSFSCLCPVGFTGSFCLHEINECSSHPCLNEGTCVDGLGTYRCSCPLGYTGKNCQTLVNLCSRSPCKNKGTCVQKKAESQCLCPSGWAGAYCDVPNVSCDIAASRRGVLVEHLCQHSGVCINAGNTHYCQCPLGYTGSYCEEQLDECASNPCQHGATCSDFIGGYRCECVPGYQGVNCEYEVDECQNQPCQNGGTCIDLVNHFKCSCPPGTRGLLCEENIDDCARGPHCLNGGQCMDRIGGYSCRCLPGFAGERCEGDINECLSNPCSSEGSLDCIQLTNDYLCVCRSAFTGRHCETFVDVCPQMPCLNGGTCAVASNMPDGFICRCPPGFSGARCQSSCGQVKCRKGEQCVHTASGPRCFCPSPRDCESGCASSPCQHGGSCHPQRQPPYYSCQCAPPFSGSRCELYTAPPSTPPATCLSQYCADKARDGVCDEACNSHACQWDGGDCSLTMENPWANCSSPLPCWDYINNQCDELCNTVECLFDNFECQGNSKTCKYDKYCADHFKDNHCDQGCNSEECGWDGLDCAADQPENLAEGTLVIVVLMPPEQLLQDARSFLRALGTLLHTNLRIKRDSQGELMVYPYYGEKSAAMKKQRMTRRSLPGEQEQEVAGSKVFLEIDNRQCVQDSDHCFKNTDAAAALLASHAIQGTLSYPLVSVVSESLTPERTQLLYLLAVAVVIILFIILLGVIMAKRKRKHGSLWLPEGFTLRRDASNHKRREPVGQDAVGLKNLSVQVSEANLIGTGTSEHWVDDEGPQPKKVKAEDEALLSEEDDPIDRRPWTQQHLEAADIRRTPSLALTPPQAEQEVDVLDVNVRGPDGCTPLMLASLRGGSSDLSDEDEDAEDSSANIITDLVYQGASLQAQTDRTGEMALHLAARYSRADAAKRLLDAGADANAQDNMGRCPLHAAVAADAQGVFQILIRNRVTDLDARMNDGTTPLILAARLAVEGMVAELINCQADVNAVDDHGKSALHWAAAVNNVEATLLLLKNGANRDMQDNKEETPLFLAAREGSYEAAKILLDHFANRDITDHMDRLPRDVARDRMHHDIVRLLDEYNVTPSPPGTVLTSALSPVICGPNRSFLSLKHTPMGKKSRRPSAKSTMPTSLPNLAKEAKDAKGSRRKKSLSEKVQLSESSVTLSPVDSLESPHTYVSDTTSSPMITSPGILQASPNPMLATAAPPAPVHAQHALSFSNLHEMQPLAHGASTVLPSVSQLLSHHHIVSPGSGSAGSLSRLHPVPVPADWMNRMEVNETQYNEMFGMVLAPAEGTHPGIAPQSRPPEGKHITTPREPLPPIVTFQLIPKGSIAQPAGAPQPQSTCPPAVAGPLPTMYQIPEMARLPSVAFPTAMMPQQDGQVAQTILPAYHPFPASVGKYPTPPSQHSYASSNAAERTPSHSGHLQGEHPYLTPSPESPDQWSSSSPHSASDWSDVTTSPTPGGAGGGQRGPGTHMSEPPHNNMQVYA
Test [6] deals with Pro-neuregulin-1, membrane-bound isoform (Homo sapiens) (UniProt Q02297). Briefly: NRG1 binders on small-molecule microarrays, primary screen, psychiatric disease protein project, biochemical, small-molecule microarray, fluorescence 635/667 (AID 1075).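 Note: score combines 667 nm spot fluorescence with signal to noise.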 The settings on record: NRG1 binding, 635 nm fluorescence, higher = more signal.
Pro-neuregulin-1, membrane-bound isoform (Homo sapiens), sequence (Q02297 whole entry, looked up, the tested form may be a part, canonical isoform): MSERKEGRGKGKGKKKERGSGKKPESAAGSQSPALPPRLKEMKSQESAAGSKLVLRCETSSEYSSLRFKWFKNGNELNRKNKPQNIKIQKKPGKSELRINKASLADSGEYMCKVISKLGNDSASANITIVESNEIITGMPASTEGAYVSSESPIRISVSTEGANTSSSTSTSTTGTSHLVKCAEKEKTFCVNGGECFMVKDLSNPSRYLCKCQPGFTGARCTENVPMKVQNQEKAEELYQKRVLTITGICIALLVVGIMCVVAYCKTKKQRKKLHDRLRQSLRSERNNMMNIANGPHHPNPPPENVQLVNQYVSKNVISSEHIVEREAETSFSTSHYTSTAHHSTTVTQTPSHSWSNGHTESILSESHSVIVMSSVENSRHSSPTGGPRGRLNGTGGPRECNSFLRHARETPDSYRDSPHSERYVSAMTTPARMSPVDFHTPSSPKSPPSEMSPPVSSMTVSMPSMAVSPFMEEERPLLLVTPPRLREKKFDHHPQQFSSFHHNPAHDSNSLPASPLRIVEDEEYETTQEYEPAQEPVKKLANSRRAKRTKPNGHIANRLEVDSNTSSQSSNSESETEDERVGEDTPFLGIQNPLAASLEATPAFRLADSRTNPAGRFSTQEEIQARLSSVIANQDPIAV
The subject of test [7] is Neuregulin-1 EGF-like domain. Briefly: binders of neuregulin-1 EGF-like domain, primary screen, biochemical, small-molecule microarray, 635 nm fluorescence (AID 1081).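 Note: binding of the protein to compounds printed on small-molecule microarray slides.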 The note with it: small-molecule microarray binding, higher = more signal.
The nature of test [8]: FRG1 promoter luciferase signal modulators, primary screen, FRG1 inhibition for FSHD, cell-based, C2C12 myotubes, firefly/Renilla luciferase, luminescence (AID 1084). The note with it: higher = more signal, called active from +8 up or from −8 down.
Test [9] can be described thus: binders of probe aFST on microarray, primary screen, stem cell growth factor project, biochemical, small-molecule microarray, fluorescence 635/667 (AID 1086).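 Note: score merges 667 nm fluorescence with signal-to-noise of each printed compound spot.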 The settings on record: higher = more signal.
A short description of test [10]: binders of probe aHhip on microarray, primary screen, stem cell growth factor project, biochemical, small-molecule microarray, fluorescence 635/667 (AID 1087).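 Note: score merges spot fluorescence at 667nm with spot signal to noise ratio.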 The note with it: higher = more signal.

In the case of `O=C1C2C=CC(C(O)c3cc(C(F)(F)F)cc(C(F)(F)F)c3)N(Nc3ccccc3F)C2C(=O)N1c1ccccc1` (stereo not given), the composite z-score in test [1] was 0.835; in test [2], 0.554; in [3] it was -0.0049; in test [4], 0.233; in test [5] it was 0.909; in [6], 1.85. The figures for the composite z-score in test [7], in test [9] and in [10] were 1.16, 0.967 and -0.202, respectively. Moreover, in [8], the z-score is 0.285 (inactive).
On to `C=CCC(OC(C)=O)[C@@H]1[C@@H](N(Cc2cc3ccccc3o2)C(=O)c2ccc(-c3ccccc3)cc2)c2cc(OCCCO)ccc2N1C(=O)Cc1ccc(OC)cc1` (stereo not given in full), for which the composite z-score was -0.0413 in test [1]; -0.183 in test [2]; -0.0002 in [3]; 0.248 in [4]; 0.0777 in [5]; 0.0526 in test [6]. Also, the composite z-score in test [7] is -0.353; in test [9], 0.331; in test [10], -0.189. The z-score in [8] was -0.802 (inactive).
As to `CC(C)CNC(=O)[C@@H]1c2ccccc2C(=O)N(C2CCCCC2)[C@H]1c1ccc(CO)cc1`, the composite z-score in [1] was 0.386; in test [2], -0.754; in test [3], -0.0962; in test [4], -0.305; in [5], -0.354; in [6] it was 1.69. The results for the composite z-score in [7], in test [9] and in test [10] were 1.28, 0.0088 and 0.0497, respectively. The z-score in [8] is -1.8 (inactive).
Take `CC(C)(C)OC(=O)CC[C@]12N=C(c3ccc(OCCCO)cc3)O[C@H]1c1ccccc1N(Cc1ccccc1)C2=O`: the composite z-score was 0.555 in test [1]; 0.178 in test [2]; 0.0436 in test [3]; 0.329 in test [4]; 0.0567 in [5]; 0.457 in test [6]. Moreover, the results for the composite z-score in test [7], in test [9] and in [10] were 1.13, 0.259 and -0.187, respectively. In addition, in [8], the z-score is -1.7 (inactive).
Turning to `COc1ccc([Si](C)(C)[C@H]2[C@H](CC(=O)N3CCC[C@H]3CO)O[C@@]3(C(=O)N(Cc4ccc(N5CCC5=O)cc4)c4ccccc43)[C@@H]2C)cc1`, the composite z-score in test [1] is -0.589; in test [2] it was 0.429; in [3] it was -0.0276; in test [4], 0.299; in test [5] it was 0.549; in [6] it was 0.454. Besides, the composite z-score was 1.1 in [7], 0.485 in test [9] and -0.215 in test [10]. In addition, in test [8], the z-score was -4.59 (inactive).
As to `CCN(CC)c1ccc(N2CC=CC34O[C@@H]5C=CCCOC(=O)C5[C@H]3C(=O)N(CCO)[C@@H]4C2=O)cc1` (stereo not given in full), the composite z-score in [1] was 0.171; in [2], -0.981; in [3], -0.18; in [4], -0.463; in test [5], -0.894; in test [6], -0.684. For the same compound, the values for the composite z-score in test [7], in test [9] and in [10] were 1.52, -0.209 and -0.137, respectively. The z-score in [8] is -0.329 (inactive).
Consider `CN(C)C(=O)[C@@]1(Cc2ccccc2N=[N+]=[N-])N=C(c2ccc(OCCCO)cc2)O[C@H]1c1ccccc1`, for which the composite z-score in [1] is 0.657; in test [2], 0.687; in test [3], 0.0282; in [4], 0.359; in test [5], 1.63; in test [6], 1.2. Moreover, the composite z-score in test [7] is 1.32; in test [9], 1.23; in test [10], 0.294. Besides, the z-score in test [8] was -1.75 (inactive).
In the case of `C[C@@]12COC[C@]13C=C(Br)[C@H](C2)[C@@]1(CO1)C3=O`, the composite z-score in test [1] was 0.129; in test [2], -1.21; in test [3] it was -0.04; in test [4], -0.455; in [5], -0.895; in [6], -0.708. In addition, the composite z-score in test [7] is -1.12; in test [9] it was -0.476; in [10] it was -0.134. In addition, the z-score in test [8] was -0.293 (inactive).
Regarding `C=C[C@@H](C)[C@H](O)c1ccc(OCCO)cc1`, the composite z-score was 0.684 in test [1]; -1.91 in test [2]; -0.182 in [3]; -0.84 in [4]; -1.67 in test [5]; -0.0655 in test [6]. The composite z-score was 1.04 in test [7], -1.06 in test [9] and -0.236 in test [10]. The z-score in [8] was 5.39 (inactive).
As for `COC(=O)C(CC#Cc1ccc2c(c1)[C@]1(C(=O)N2)[C@H](c2ccc(OCCO)cc2)N2[C@H](c3ccccc3)[C@H](c3ccccc3)OC(=O)[C@H]2[C@@H]1C(=O)N1CCN(c2ncccn2)CC1)C(=O)OC`, the composite z-score in [1] was -0.505; in test [2], 1.01; in test [3], 0.0275; in test [4] it was 1.12; in [5], 1.51; in test [6], 0.746. The composite z-score in test [7] was determined as 1.27; in test [9], 0.643; in [10] it was 0.386. The z-score in [8] is 1.45 (inactive).
As for `CCCC=C(CCC)[C@@H](NS(=O)(=O)c1cccc2cccnc12)c1ccc(-c2ccccc2)cc1`, the composite z-score in [1] is -0.245; in [2] it was 0.185; in test [3], 0.103; in test [4], 0.91; in test [5], 1.66; in test [6], 1.08. In addition, the results for the composite z-score in test [7], in test [9] and in test [10] were 0.898, 1.41 and -0.0417, respectively. In addition, the z-score in [8] is 2 (inactive).
`CC(C)C(=C=CC[C@@H](O)c1cccc(OCCO)c1)C[C@@H](O)c1ccccn1`: the composite z-score was -0.437 in [1]; -0.0934 in test [2]; -0.147 in test [3]; 0.815 in [4]; -0.553 in [5]; -0.253 in test [6]. In addition, the composite z-score in test [7] was 0.125; in test [9] it was -0.0246; in test [10], -0.137. In addition, the z-score in test [8] was 1.35 (inactive).
For the compound `C=CCC(OC(C)=O)[C@@H]1[C@@H](N(Cc2cccc3ccccc23)C(=O)Cc2ccc(F)cc2)c2cc(OCCCO)ccc2N1C(=O)c1ccc(-c2ccccc2)cc1` (stereo not given in full), the composite z-score is 0.873 in test [1]; -0.302 in test [2]; -0.0427 in [3]; -0.387 in [4]; -0.648 in [5]; -0.61 in test [6]. Also, the composite z-score is -0.802 in [7], 0.392 in [9] and -0.14 in test [10]. The z-score in test [8] is -1.83 (inactive).

The values are drawn from PubChem BioAssay.
